Test results as given in the supplement of paper PMC3334620.
Over roughly 33,000 sequences, “E-score (-0.5 to 0.5)” has its median near -0.035; the highest 2% begin near 0.34. The sample as a whole holds a higher share of the highest values than the screen did.

Each sequence was assayed against T1, Mot3 (UniProt P54785) (assay: PBM E-score (8-mer binding enrichment) (E-score (-0.5 to 0.5)); higher = stronger / more preferred TF binding). Details: protein concentration: 200 nM; construct: GST-full length.
T1 sequence: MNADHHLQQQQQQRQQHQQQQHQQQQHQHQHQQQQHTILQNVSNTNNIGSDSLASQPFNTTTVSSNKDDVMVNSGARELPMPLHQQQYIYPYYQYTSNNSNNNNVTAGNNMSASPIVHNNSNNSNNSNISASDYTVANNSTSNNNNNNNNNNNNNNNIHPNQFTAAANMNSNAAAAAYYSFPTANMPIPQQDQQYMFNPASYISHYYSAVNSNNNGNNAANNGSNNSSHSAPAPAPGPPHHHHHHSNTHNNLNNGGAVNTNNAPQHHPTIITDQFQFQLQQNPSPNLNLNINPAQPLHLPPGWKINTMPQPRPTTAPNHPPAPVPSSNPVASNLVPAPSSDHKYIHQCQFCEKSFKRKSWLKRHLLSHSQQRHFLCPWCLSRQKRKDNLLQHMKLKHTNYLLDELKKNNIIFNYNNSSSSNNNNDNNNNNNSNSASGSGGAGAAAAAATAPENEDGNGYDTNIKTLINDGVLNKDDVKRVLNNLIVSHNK
Method: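 Universal 'all 10-mer' protein binding microarrays (Agilent AMADID 015681) probed with GST-tagged S. cerevisiae TFs (full-length or DBD) made by in vitro transcription/translation (PURExpress), about 100-200 nM. Bound TF was detected with fluorescent anti-GST. Each ungapped 8-mer (which stands for itself and its reverse complement) is scored by the PBM enrichment score (E-score), a modified Wilcoxon-Mann-Whitney statistic from -0.5 to +0.5, computed with the Universal PBM Analysis Suite. Scale: above 0.35 generally sequence-specific binding.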

Going from ATTCAATA to TACGAACA, the “PBM E-score” value rises from 0.0942 to 0.18.

Compared with CTTTTCCC, TCTGGTAA is lower in “PBM E-score” value: -0.0316 for the first, -0.0343 for the second.

Compared with CGCCTAAC, GAAGATAC is lower in “PBM E-score” value: 0.152 for the first, -0.078 for the second.

Going from GACTGCAC to AAAGCACT, the “PBM E-score” value falls from -0.0356 to -0.216.

Compared with GACGCCCA, CATAGAAC is higher in “PBM E-score” value: -0.158 for the first, -0.0217 for the second.

First: TGTCAAAA
Second: GCGTCCCC
The “PBM E-score” value of the first is higher: 0.241 for the first, -0.362 for the second.

Compared with AGCAAGGA, GACAGCCA is lower in “PBM E-score” value: -0.0799 for the first, -0.186 for the second.

Compared with AGAAGAAG, CGTGTTGA is higher in “PBM E-score” value: -0.0319 for the first, 0.395 for the second.

Compared with CGTGTTGC, AGTGTTGA is lower in “PBM E-score” value: 0.242 for the first, 0.073 for the second.

First: CCACAATA
Second: GGTCCTTA
The “PBM E-score” value of the first is higher: -0.0891 for the first, -0.152 for the second.

Going from TAGGCATA to GAGGCACA, the “PBM E-score” value rises from 0.28 to 0.47.

First: AGGGCACA
Second: GGGGCACA
The “PBM E-score” value of the first is higher: 0.3 for the first, -0.202 for the second.

First: AAGGCACA
Second: AAGGCAGA
The “PBM E-score” value of the first is higher: 0.492 for the first, 0.0903 for the second.

Compared with TAGGCACA, TAGGCAGA is lower in “PBM E-score” value: 0.491 for the first, 0.136 for the second.

Compared with AGGGCACT, GAGGCAGA is lower in “PBM E-score” value: 0.0516 for the first, -0.164 for the second.

First: AAGGCACT
Second: ACGGCACT
The “PBM E-score” value of the first is higher: 0.486 for the first, -0.139 for the second.

Going from AACGTATG to CGCGCTGC, the “PBM E-score” value falls from 0.0662 to -0.0871.

First: TAAACATA
Second: CCCAGATC
The “PBM E-score” value of the first is higher: 0.284 for the first, -0.111 for the second.

Compared with ATTTTCAA, GAGGCACC is higher in “PBM E-score” value: 0.12 for the first, 0.463 for the second.

Going from AAGGCGCT to AAGGCGCG, the “PBM E-score” value falls from 0.353 to 0.252.

Compared with GGGGCACC, TGGGCACA is higher in “PBM E-score” value: -0.152 for the first, 0.356 for the second.

Going from AAGGCGCA to CGGGCACA, the “PBM E-score” value falls from 0.336 to 0.0796.

Compared with CGGGCACG, GCGGCACC is lower in “PBM E-score” value: 0.263 for the first, -0.159 for the second.

First: AACAGCTC
Second: CTCTTTAC
The “PBM E-score” value of the first is lower: -0.162 for the first, 0.177 for the second.

Going from TGGCCACA to ATTCCAGC, the “PBM E-score” value falls from -0.096 to -0.168.

Compared with CTTCACGC, AGCAGGTC is lower in “PBM E-score” value: 0.151 for the first, -0.0131 for the second.

Going from TAGTGTAA to ACGTGTGA, the “PBM E-score” value falls from 0.206 to 0.184.

Going from CCGTGTGA to AGGTGTAA, the “PBM E-score” value falls from 0.277 to 0.26.

Compared with CCGTGTAA, TCGTGTAA is higher in “PBM E-score” value: 0.403 for the first, 0.411 for the second.

Going from GCGTGTCC to TGGTGTAA, the “PBM E-score” value rises from 0.0864 to 0.186.

Compared with ACGTGTAA, GCGTGGAA is lower in “PBM E-score” value: 0.414 for the first, -0.104 for the second.

Compared with CAGTGTAA, GCGTGTAA is higher in “PBM E-score” value: 0.225 for the first, 0.431 for the second.

Compared with ACTCCAGG, ACACCTAA is higher in “PBM E-score” value: 0.0384 for the first, 0.168 for the second.

Compared with AGGGCAAG, CACTCTAG is lower in “PBM E-score” value: 0.13 for the first, -0.145 for the second.

First: ACCCAGCC
Second: GTTCCTGA
The “PBM E-score” value of the first is lower: -0.259 for the first, 0.428 for the second.

Compared with GTTCCTTA, CTTCCTAA is lower in “PBM E-score” value: 0.428 for the first, 0.0478 for the second.

First: ATTCCTGA
Second: GTTCCTAA
The “PBM E-score” value of the first is lower: 0.136 for the first, 0.431 for the second.

First: ATTCCTTA
Second: CTTCCTTA
The “PBM E-score” value of the first is higher: 0.211 for the first, 0.146 for the second.

First: ATTCCTAA
Second: CTTCCTGA
The “PBM E-score” value of the first is higher: 0.105 for the first, -0.0128 for the second.

Going from CCCGAAGG to ATGGAAGC, the “PBM E-score” value falls from -0.0155 to -0.191.

First: ACATGCGG
Second: AAGTGCCC
The “PBM E-score” value of the first is higher: 0.175 for the first, -0.177 for the second.

First: ACATGCGT
Second: AAATGCCA
The “PBM E-score” value of the first is higher: 0.341 for the first, -0.105 for the second.

Going from AAATGCCC to ACATGCCA, the “PBM E-score” value rises from -0.192 to 0.304.

Going from ACATGCCC to AAATGCCT, the “PBM E-score” value rises from 0.21 to 0.377.

First: ACATGCCT
Second: ACATGCGC
The “PBM E-score” value of the first is higher: 0.366 for the first, 0.251 for the second.

Compared with AAGTGCCA, AAGTGCCT is higher in “PBM E-score” value: 0.0649 for the first, 0.48 for the second.

First: TCAGACCA
Second: CCTCTTGC
The “PBM E-score” value of the first is lower: -0.201 for the first, 0.0662 for the second.

Compared with GAGGGTGA, CCGCTCCG is lower in “PBM E-score” value: -0.208 for the first, -0.227 for the second.

Compared with AAACCGAA, ACAGCTGT is higher in “PBM E-score” value: -0.0393 for the first, -0.0347 for the second.

Going from AGCTCAGC to ATGCAGGA, the “PBM E-score” value rises from -0.206 to 0.0312.

Going from ATGCAGGC to CTGCAGTC, the “PBM E-score” value falls from 0.342 to -0.106.

First: CTGCAGGA
Second: ATGCAGGG
The “PBM E-score” value of the first is higher: 0.291 for the first, -0.153 for the second.

Going from CTGCAGGC to ACCATTTC, the “PBM E-score” value falls from 0.406 to -0.123.

Going from CCGAGACG to CGCTGGTC, the “PBM E-score” value falls from -0.0781 to -0.275.

Compared with CCTGTCGC, CATGTCGG is higher in “PBM E-score” value: -0.046 for the first, 0.222 for the second.

Going from GCTGTCGA to CCTGTCGA, the “PBM E-score” value rises from -0.12 to 0.342.

First: CATGTCGA
Second: GATGTCGA
The “PBM E-score” value of the first is higher: 0.351 for the first, 0.215 for the second.

First: GGGTTCTA
Second: GTCTGTAA
The “PBM E-score” value of the first is lower: -0.176 for the first, 0.149 for the second.

Compared with AGTTTACA, CGTTTACA is lower in “PBM E-score” value: 0.363 for the first, 0.349 for the second.

Compared with AGTTTACC, AGTTTACG is higher in “PBM E-score” value: 0.0908 for the first, 0.188 for the second.

First: CGTTTAGA
Second: CGTTTACC
The “PBM E-score” value of the first is lower: 0.0393 for the first, 0.0878 for the second.

First: AAAGATGC
Second: AGTCCTCC
The “PBM E-score” value of the first is higher: 0.132 for the first, -0.221 for the second.

Going from CACAGAAG to CTTGAAAG, the “PBM E-score” value rises from -0.00641 to 0.0362.

First: AGGAGGGG
Second: GAAGCCAC
The “PBM E-score” value of the first is higher: -0.156 for the first, -0.196 for the second.

Going from AGCCTGAA to CGCCTGCA, the “PBM E-score” value rises from 0.223 to 0.23.

Compared with GGCCTGTA, AGCCTGCA is higher in “PBM E-score” value: 0.148 for the first, 0.344 for the second.

Compared with GGCCTGCA, GGCCTGAA is lower in “PBM E-score” value: -0.0526 for the first, -0.277 for the second.

First: CGCCTGAA
Second: AGCCTGTA
The “PBM E-score” value of the first is lower: 0.297 for the first, 0.342 for the second.

Compared with TGCCTGAA, CAGTACTG is lower in “PBM E-score” value: 0.48 for the first, -0.132 for the second.

Going from CCCCCGCA to GTCTCGCA, the “PBM E-score” value falls from -0.214 to -0.238.

Compared with CGATCAAC, AAACCCCT is lower in “PBM E-score” value: 0.0859 for the first, 0.0363 for the second.

First: GATGCTAC
Second: CAAACGCC
The “PBM E-score” value of the first is higher: -0.122 for the first, -0.143 for the second.

Compared with AACCCACA, ACTGCCTA is higher in “PBM E-score” value: 0.0686 for the first, 0.199 for the second.

First: AATGCCCG
Second: AATGCCTA
The “PBM E-score” value of the first is lower: -0.316 for the first, 0.359 for the second.

Going from GATGCCAA to GATGCCTA, the “PBM E-score” value rises from -0.148 to 0.439.

Going from CATGCCTA to AATGCCTC, the “PBM E-score” value falls from 0.245 to -0.0227.

Going from AATGCCGA to AATGCCTG, the “PBM E-score” value rises from -0.249 to 0.352.

Compared with CGATTTGC, ATGGCGAC is lower in “PBM E-score” value: -0.216 for the first, -0.254 for the second.

First: ACAGATCG
Second: CGAATGAC
The “PBM E-score” value of the first is lower: -0.134 for the first, 0.186 for the second.

Compared with ACGCCCTG, AACTGGAT is lower in “PBM E-score” value: -0.0695 for the first, -0.153 for the second.

Compared with GGAGCCAA, ACAACCAA is higher in “PBM E-score” value: -0.117 for the first, 0.00653 for the second.

Compared with CATGTACA, TCTGTACA is lower in “PBM E-score” value: 0.387 for the first, 0.235 for the second.

Going from AATGTACA to GATGTACA, the “PBM E-score” value falls from 0.292 to 0.259.

Compared with CATGTACG, TATGTACA is higher in “PBM E-score” value: 0.239 for the first, 0.353 for the second.

Going from GGCTCTGA to GTCTGATA, the “PBM E-score” value rises from 0.00444 to 0.0245.

Compared with CACAATCG, GGGTAGTA is lower in “PBM E-score” value: 0.018 for the first, -0.109 for the second.
